# Measured values: publication PMC12214610
# What was measured:
# [1] = target: Actin, cytoplasmic 2 (UniProt P63261)
# [2] = target: Elongation factor 1-alpha 1 (UniProt P68104)
# [3] = target: Large ribosomal subunit protein uL5 (UniProt P62399)
# [4] = target: Large ribosomal subunit protein uL2 (UniProt P60422)
# [5] = target: Small ribosomal subunit protein bS21 (UniProt P68679)
# [6] = target: 30S ribosome-binding factor (UniProt P0A7G2)
# [7] = target: Large ribosomal subunit protein uL24 (UniProt P60624)
# [8] = target: Small ribosomal subunit protein bS1 (UniProt P0AG67)
# [9] = target: Small ribosomal subunit protein uS13 (UniProt P0A7S9)
# [10] = target: DNA-binding protein HU-beta (UniProt P0ACF4)
# [11] = target: Small ribosomal subunit protein uS3 (UniProt P0A7V3)
# [12] = target: Large ribosomal subunit protein eL36 (UniProt Q9Y3U8)
# [13] = target: Large ribosomal subunit protein bL9 (UniProt P0A7R1)
# [14] = target: Large ribosomal subunit protein eL20 (UniProt Q02543)
# [15] = target: Large ribosomal subunit protein eL24 (UniProt P83731)
# [16] = target: Small ribosomal subunit protein uS11 (UniProt P62263)
# [17] = target: Small ribosomal subunit protein uS4 (UniProt P46781)
# [18] = target: Cofilin-1 (UniProt P23528)
# Sequence of Cofilin-1 (P23528 whole entry): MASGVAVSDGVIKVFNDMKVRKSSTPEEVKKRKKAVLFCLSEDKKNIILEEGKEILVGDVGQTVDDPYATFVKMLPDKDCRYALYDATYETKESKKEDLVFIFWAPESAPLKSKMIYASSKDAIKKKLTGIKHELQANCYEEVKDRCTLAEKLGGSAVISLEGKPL
# [19] = target: Heat shock 70 kDa protein 1B (UniProt P0DMV9)
# Sequence of Heat shock 70 kDa protein 1B (P0DMV9 whole entry): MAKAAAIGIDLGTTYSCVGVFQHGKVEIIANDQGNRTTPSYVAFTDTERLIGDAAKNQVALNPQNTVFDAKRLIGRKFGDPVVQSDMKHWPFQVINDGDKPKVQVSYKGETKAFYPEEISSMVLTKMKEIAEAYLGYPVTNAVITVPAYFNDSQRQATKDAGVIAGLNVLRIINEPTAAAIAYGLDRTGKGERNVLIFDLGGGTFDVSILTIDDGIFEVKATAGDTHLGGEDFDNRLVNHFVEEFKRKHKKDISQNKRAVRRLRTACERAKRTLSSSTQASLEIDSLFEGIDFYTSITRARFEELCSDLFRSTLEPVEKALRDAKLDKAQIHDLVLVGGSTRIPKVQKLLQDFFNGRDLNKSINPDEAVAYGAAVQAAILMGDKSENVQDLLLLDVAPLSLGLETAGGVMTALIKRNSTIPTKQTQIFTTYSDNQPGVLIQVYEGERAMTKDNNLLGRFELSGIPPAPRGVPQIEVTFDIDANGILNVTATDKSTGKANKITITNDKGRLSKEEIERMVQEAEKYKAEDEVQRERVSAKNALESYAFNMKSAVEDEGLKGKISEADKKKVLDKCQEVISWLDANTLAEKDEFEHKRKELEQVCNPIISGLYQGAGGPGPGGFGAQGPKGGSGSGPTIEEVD
# [20] = target: Heat shock cognate 71 kDa protein (UniProt P11142)
# Sequence of Heat shock cognate 71 kDa protein (P11142 whole entry): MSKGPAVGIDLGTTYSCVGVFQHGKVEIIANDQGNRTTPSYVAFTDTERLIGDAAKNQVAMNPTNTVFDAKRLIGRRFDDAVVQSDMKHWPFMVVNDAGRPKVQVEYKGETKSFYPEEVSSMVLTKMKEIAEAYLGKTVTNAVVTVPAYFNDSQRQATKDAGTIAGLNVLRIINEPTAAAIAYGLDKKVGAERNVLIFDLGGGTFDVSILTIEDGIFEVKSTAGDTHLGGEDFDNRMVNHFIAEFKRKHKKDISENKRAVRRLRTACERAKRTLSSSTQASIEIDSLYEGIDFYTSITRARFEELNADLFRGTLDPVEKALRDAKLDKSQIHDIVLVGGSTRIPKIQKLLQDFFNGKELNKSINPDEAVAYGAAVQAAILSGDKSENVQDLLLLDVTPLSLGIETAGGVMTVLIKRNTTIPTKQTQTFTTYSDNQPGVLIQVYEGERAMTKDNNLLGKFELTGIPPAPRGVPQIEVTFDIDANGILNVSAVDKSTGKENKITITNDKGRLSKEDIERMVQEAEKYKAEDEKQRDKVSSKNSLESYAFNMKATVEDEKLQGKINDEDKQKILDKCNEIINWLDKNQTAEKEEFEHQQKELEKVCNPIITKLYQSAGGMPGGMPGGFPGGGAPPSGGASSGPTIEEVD
# [21] = target: Peptidyl-prolyl cis-trans isomerase A (UniProt P62937)
# [22] = target: Small ribosomal subunit protein uS8 (UniProt P0A7W7)
# [23] = target: Large ribosomal subunit protein uL22 (UniProt P61175)
# [24] = target: Large ribosomal subunit protein uL4 (UniProt P36578)
# [25] = target: Adenylyl cyclase-associated protein 1 (UniProt Q01518)
# [26] = target: Small ribosomal subunit protein uS19 (UniProt P0A7U3)
# [27] = target: Large ribosomal subunit protein eL6 (UniProt Q02878)
# [28] = target: Small ribosomal subunit protein uS5 (UniProt P0A7W1)
# Sequence of Profilin-1, P07737 (P07737 whole entry): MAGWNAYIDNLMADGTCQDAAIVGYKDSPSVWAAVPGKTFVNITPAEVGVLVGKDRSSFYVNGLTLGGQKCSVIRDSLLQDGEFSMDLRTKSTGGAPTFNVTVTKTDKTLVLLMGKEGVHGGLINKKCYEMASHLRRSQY
substance,measurement,setting,value
"Elongation factor 2, P13639",listed as a hit,[1],yes
same,listed as a hit,[2],yes
"Small ribosomal subunit protein uS19, P0A7U3",listed as a hit,[3],yes
"Large ribosomal subunit protein bL9, P0A7R1",listed as a hit,[4],yes
"Small ribosomal subunit protein bS18, P0A7T7",listed as a hit,[5],yes
"Small ribosomal subunit protein uS7, P02359",listed as a hit,[6],yes
same,listed as a hit,[7],yes
same,listed as a hit,[8],yes
same,listed as a hit,[9],yes
"Large ribosomal subunit protein bL19, P0A7K6",listed as a hit,[10],yes
"Small ribosomal subunit protein uS10, P0A7R5",listed as a hit,[8],yes
same,listed as a hit,[11],yes
"Small ribosomal subunit protein uS11, P0A7R9",listed as a hit,[8],yes
"Large ribosomal subunit protein eL15, P61313",listed as a hit,[12],yes
"Large ribosomal subunit protein bL28, P0A7M2",listed as a hit,[13],yes
"Small ribosomal subunit protein uS4, P46781",listed as a hit,[14],yes
"Large ribosomal subunit protein uL4, P36578",listed as a hit,[15],yes
same,listed as a hit,[16],yes
same,listed as a hit,[17],yes
"Profilin-1, P07737",listed as a hit,[18],yes
"Polyubiquitin-B, P0CG47",listed as a hit,[1],yes
same,listed as a hit,[19],yes
same,listed as a hit,[20],yes
same,listed as a hit,[21],yes
"Small ribosomal subunit protein uS9, P0A7X3",listed as a hit,[8],yes
"Peptidyl-prolyl cis-trans isomerase A, P62937",listed as a hit,[2],yes
"Small ribosomal subunit protein uS2, P0A7V0",listed as a hit,[11],yes
same,listed as a hit,[22],yes
"Large ribosomal subunit protein bL32, P0A7N4",listed as a hit,[23],yes
"Large ribosomal subunit protein uL16, P27635",listed as a hit,[24],yes
same,listed as a hit,[17],yes
"Actin, alpha skeletal muscle, P68133",listed as a hit,[25],yes
"Large ribosomal subunit protein bL27, P0A7L8",listed as a hit,[3],yes
"Large ribosomal subunit protein bL31, P0A7M9",listed as a hit,[3],yes
same,listed as a hit,[26],yes
"Large ribosomal subunit protein eL28, P46779",listed as a hit,[27],yes
"Small ribosomal subunit protein uS4, P0A7V8",listed as a hit,[28],yes
"Small ribosomal subunit protein uS5, P0A7W1",listed as a hit,[22],yes
